40 sequences from the supplement of paper PMC6555819 can be followed below.

The test system of this test is PPARg:RXRa 30nM:10nM, anti-RXR (NR concentration 30 nM, RXRa partner concentration 10 nM). Kind of test: PBM binding z-score (relative to random genomic background probes); higher = stronger binding; sequences stand for … in GC…GCGATTGACAGCGTAGAATGAAGG
Summed up: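 Regression normalization was applied to scanned fluorescence from custom Agilent 4×180K protein-binding microarrays. Before scanning, arrays were incubated 1 h with ligand-free nuclear receptor dimers, and binding was detected with antibodies against each partner (one per run). Binding z-scores use the random background probes as reference.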
With CAGAGTAGGTTATGGGGCATTCAGGCAACGGTGA, the PBM binding z-score came to 3.13.

In turn, TGAATGAGGTTAAACATCAGGGAACGTGGCGTCG showed a PBM binding z-score of 1.06.

Turning to TAGCCTAGGTCATGGGCCCGTATACCACGCGAAC, the PBM binding z-score stood at 0.723.

The sequence ACTCGGAGGACTAAGGTCAGAGCTACGCCAGTGA displayed a PBM binding z-score of 0.578.

CAAACTAGGTCAAGAAAGGTCAAAGTCGAATGAC yielded a PBM binding z-score of 5.91.

CCGACTAGGGCATAAGGTTACCATAAGCCAGCCC: the PBM binding z-score was found to be 1.43.

With TGTCAAAGTTCAAAGGTAACGTGAGTATCCACAC, the PBM binding z-score is 6.04.

Consider GCTTGTAGATCAAGGTTAAGCAAGACTAAGCTAA, for which the PBM binding z-score amounted to 0.405.

As for ACAGACAGGTGATGAAAGTAACTCAGGCTATCAT, the PBM binding z-score was -0.0592.

AACTCTAGGTAAAGATAGTTCAGTGAATGCAAAT gave a PBM binding z-score of 0.0247.

As to CGAACGAGGGCATGAGTTGTTAGCAAATGCCGAT, the PBM binding z-score was -0.27.

The sequence TCTTGTACATCAGCAGGTTAAGAAAGCTGGCCAA displayed a PBM binding z-score of 2.81.

On to TCTGCTAGGTAAGTTGGTCAGCTAACGAGCTGCC, for which the PBM binding z-score stood at 1.22.

As for ACTATTAGTTGACTTAGGGCAACCCATACGACGC, the PBM binding z-score was found to be 0.457.

GCTCGGAGGACAAGGCCAGAGCTTTGTCCGTAGA: the PBM binding z-score is -1.47.

In the case of GGAACGAGGGCACAGTTGATAGCATCTGTCGACG, the PBM binding z-score was determined as 1.56.

TAGCCTAGGTCATTCAGGTGCCAGTATAGAAAGC came in with a PBM binding z-score of 0.493.

With ATACCAAGGGGATCGTGAGGTCGTTGATACTAAC, the PBM binding z-score was -0.375.

For ATATGTAGGTTATCGGGTCATTCAATTTGCGCAT, the PBM binding z-score is 3.98.

In turn, TCGAGTAGGTTAGACGGGGCATTCAGCCAACATA registered a PBM binding z-score of 1.05.

With CAAACTAGGTCTAAGGTCAAAGTCGAGCCAACCA, the PBM binding z-score worked out at 9.22.

As for ATATGTAGGTAAGCTGGGGTCATTCAGACTAGGC, the PBM binding z-score is 2.

On to CGGACTAGGTCAAGGACAGTGAATCTCCGCACGC, for which the PBM binding z-score is 2.5.

TCGAGTAGGTTAGTGGCATTCAGAATGGCGTCGA registered a PBM binding z-score of 0.972.

Turning to CCAGCTAGGTCATGGTCAGCTAATCTACAGTATG, the PBM binding z-score worked out at 0.995.

In turn, ACTATAAGTTGAGACGAGGGCAACCGATAGGTTG came in with a PBM binding z-score of 0.313.

For TCTTGTTGATCAACAGGAGGTTAAGAAAGATCGA, the PBM binding z-score worked out at 2.18.

Sequence CAAACTAGGTCGCGAAAGGTCAAAGTCGAATGAC came in with a PBM binding z-score of 4.55.

GGAACGAGGGCAAAGTTGATAGCATCTGTCGACG gave a PBM binding z-score of 5.84.

The sequence CGTCCAAGGTCAATGTCAGTGAAAGAGACTCGAA gave a PBM binding z-score of 1.3.

For the sequence ACAATGAGGTTAAGATCAGGGAAACAGAATACAT, the PBM binding z-score came to 0.802.

The sequence ACTTACGGGTCAACGAGGTTATAGAACGCGTATA yielded a PBM binding z-score of 2.2.

Sequence TCTAGTTGGTCAAAGGTCACTCACTCGAAATGCG gave a PBM binding z-score of 10.6.

In turn, TCTCGTTGGTCAAAGGTCACACACTCGAAATGCG showed a PBM binding z-score of 7.87.

As to TCTGCTGGGTCAGTTGGTCAGCTAACGAGCTGCC, the PBM binding z-score is 1.09.

As for GCGACTGGGGCATCAGCAGGTTCCCATAACTTAA, the PBM binding z-score was -0.948.

For CCTAGTGGGCCAAAAAGGTCATTGATGCCGATAA, the PBM binding z-score was found to be 1.73.

In turn, TAGCCTAGGTCATACGGGCCAGTATAGTGTCGGC yielded a PBM binding z-score of 0.318.

CCGACTGGGGCATAAAGGTTACCATACCATCCGG had a PBM binding z-score of 2.08.

In turn, CCTGCTGGGCCATTCAGAGGTCATTGATCATATG had a PBM binding z-score of 0.0618.
